In ChEMBL document CHEMBL2218924, “A broad activity screen in support of a chemogenomic map for kinase signalling research and drug discovery” (Biochem J, 2013) one finds residual activity data, which are given here for one molecule.

Assay [1] has as its target T1, Serine/threonine-protein kinase TBK1 (Homo sapiens) (UniProt Q9UHD2).
T1 sequence (whole entry): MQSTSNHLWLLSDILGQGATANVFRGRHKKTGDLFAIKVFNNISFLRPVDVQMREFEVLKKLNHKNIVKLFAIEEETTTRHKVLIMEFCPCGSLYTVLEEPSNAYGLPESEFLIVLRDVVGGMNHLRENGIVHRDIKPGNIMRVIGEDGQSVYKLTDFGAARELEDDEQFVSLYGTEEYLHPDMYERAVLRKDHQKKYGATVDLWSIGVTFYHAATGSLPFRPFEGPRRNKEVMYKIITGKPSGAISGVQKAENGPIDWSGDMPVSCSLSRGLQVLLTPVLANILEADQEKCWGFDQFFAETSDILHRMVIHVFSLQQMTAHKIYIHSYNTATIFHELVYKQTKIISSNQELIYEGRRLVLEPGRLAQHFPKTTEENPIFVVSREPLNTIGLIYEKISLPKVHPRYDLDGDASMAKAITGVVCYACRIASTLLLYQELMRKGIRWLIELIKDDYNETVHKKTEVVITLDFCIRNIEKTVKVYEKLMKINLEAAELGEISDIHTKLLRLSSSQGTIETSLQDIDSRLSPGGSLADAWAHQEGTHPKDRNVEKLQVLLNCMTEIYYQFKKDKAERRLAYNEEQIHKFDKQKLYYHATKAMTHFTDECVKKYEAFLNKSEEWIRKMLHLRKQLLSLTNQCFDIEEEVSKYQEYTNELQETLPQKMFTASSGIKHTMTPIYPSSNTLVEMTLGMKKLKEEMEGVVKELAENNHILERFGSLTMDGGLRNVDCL
The following applies: at 10 µM.

Assay [2] addresses T2, TGF-beta receptor type-1 (Homo sapiens) (UniProt P36897).
T2 sequence (whole entry): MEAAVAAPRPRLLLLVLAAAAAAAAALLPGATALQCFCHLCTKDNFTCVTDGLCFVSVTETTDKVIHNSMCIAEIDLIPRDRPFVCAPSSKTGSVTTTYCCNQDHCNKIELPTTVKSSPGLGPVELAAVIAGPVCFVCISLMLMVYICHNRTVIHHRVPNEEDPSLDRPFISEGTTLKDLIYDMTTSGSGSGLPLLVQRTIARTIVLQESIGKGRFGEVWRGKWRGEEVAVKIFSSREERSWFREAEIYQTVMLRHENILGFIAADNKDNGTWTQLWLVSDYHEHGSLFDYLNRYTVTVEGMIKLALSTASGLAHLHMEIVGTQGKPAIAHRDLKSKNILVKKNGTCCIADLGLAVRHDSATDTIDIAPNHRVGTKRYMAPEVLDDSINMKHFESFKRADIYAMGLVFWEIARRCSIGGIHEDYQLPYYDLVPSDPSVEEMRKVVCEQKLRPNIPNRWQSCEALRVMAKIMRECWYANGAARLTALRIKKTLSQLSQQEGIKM
As to conditions: at 1 µM.

The target of assay [3] is T2, TGF-beta receptor type-1 (Homo sapiens). The following applies: at 10 µM.
Assay [4] addresses Insulin-like growth factor 1 receptor (Homo sapiens) (UniProt P08069). The following applies: at 1 µM.
Assay [5] shares this target. As to conditions: at 10 µM.
Assay [6] deals with T3, Inhibitor of nuclear factor kappa-B kinase subunit alpha (Homo sapiens) (UniProt O15111).
T3 sequence (whole entry): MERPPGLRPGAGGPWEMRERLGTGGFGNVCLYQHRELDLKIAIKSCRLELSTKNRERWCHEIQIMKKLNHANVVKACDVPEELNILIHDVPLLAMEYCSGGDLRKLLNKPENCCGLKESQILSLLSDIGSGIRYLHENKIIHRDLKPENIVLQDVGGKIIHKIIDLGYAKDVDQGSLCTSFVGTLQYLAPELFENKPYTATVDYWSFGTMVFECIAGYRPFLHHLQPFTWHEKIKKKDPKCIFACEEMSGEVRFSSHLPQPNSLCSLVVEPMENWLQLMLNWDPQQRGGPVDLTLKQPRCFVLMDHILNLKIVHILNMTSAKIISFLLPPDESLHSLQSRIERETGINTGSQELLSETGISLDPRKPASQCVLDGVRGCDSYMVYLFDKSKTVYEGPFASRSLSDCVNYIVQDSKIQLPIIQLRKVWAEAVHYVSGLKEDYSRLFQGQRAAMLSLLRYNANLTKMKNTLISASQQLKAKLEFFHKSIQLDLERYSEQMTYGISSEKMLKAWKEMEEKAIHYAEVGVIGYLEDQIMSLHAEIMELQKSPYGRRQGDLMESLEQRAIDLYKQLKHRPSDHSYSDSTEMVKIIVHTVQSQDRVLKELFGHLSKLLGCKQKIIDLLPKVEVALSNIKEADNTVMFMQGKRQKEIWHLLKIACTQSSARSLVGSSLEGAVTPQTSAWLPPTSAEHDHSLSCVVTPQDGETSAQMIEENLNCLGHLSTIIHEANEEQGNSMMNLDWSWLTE
The following applies: at 1 µM.

The target in assay [7] is T3, Inhibitor of nuclear factor kappa-B kinase subunit alpha (Homo sapiens). As to conditions: at 10 µM.
Assay [8] addresses T4, Inhibitor of nuclear factor kappa-B kinase subunit beta (Homo sapiens) (UniProt O14920).
T4 sequence (whole entry): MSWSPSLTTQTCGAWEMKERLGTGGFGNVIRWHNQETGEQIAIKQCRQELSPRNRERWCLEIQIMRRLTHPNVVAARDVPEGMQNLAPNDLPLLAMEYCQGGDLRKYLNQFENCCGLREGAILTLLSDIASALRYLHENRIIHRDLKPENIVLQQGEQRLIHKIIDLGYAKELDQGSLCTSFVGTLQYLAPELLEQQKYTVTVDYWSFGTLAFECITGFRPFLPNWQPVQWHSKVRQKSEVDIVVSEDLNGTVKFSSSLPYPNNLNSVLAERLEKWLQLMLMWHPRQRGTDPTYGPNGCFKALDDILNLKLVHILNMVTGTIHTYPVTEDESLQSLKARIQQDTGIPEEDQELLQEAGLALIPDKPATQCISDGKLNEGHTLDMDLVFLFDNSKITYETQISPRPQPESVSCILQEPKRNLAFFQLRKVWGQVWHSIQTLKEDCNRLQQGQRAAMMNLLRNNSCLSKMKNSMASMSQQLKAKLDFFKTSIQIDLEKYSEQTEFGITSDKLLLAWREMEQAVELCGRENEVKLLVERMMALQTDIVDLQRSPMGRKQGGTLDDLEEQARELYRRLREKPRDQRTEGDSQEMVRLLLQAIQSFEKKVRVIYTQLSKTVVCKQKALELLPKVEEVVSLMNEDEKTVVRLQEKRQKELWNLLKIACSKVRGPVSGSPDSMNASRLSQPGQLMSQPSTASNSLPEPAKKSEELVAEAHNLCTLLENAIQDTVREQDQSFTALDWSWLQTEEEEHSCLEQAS
As to conditions: at 1 µM.

The target in assay [9] is T4, Inhibitor of nuclear factor kappa-B kinase subunit beta (Homo sapiens). The following applies: at 10 µM.
For assay [10], the target named is Insulin receptor (Homo sapiens) (UniProt P06213). The following applies: at 1 µM.

Molecules are shown by their SMILES.

Chain of Insulin-like growth factor 1 receptor (Homo sapiens) (P08069 31-736 limits assumed): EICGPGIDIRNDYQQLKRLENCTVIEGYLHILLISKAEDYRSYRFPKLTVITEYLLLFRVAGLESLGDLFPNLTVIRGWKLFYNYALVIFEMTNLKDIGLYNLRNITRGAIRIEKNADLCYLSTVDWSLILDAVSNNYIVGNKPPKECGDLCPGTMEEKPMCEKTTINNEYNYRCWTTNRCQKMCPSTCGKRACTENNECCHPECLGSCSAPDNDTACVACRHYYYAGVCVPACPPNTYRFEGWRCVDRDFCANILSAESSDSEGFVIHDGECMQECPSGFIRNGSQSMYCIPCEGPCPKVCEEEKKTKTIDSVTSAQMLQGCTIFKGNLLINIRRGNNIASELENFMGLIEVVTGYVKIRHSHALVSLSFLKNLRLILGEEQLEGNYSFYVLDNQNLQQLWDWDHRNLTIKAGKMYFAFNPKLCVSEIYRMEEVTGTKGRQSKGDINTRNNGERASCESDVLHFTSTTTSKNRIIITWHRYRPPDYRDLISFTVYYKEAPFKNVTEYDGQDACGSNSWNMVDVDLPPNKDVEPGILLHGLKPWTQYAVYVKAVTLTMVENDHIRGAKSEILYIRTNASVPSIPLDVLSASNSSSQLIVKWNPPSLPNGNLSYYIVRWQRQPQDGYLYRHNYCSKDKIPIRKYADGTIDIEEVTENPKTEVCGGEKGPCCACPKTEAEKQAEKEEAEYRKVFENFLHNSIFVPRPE
Chain of Insulin-like growth factor 1 receptor (Homo sapiens) (P08069 741-1367 limits assumed): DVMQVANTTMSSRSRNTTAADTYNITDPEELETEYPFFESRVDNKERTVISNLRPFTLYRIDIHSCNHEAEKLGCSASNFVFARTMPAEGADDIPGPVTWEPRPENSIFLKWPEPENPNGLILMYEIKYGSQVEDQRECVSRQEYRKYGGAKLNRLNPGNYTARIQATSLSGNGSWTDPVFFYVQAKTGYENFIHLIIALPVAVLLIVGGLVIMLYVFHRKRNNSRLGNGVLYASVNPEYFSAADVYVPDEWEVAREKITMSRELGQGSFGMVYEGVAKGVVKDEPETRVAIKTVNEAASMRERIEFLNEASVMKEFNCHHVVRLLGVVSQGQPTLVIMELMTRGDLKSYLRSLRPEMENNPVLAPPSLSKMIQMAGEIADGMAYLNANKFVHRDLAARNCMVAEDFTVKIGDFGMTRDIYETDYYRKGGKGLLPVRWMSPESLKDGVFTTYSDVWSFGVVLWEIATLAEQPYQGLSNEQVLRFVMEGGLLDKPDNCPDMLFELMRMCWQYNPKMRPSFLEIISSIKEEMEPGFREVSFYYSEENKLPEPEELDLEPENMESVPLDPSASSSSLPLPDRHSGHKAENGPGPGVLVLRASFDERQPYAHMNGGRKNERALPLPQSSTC
Chain of Insulin receptor (Homo sapiens) (P06213 28-758 limits assumed): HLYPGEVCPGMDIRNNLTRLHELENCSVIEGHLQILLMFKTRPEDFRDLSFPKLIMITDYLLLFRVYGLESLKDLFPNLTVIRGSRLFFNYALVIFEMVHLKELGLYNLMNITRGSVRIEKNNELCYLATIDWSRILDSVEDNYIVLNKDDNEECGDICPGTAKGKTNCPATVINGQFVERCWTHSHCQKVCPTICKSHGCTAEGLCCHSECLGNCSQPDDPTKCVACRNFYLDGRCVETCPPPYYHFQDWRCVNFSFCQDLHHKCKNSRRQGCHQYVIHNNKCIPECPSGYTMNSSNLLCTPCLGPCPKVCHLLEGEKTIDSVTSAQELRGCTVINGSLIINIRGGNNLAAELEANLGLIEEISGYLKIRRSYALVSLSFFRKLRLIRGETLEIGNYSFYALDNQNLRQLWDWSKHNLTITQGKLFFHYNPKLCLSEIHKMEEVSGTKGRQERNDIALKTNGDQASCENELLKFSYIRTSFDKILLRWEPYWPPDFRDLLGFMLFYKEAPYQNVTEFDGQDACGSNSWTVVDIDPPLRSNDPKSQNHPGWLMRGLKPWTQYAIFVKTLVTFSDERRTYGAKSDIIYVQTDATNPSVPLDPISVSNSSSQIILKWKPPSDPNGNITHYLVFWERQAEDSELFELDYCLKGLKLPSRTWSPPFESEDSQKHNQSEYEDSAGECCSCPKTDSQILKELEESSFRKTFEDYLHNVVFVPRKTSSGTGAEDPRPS
Chain of Insulin receptor (Homo sapiens) (P06213 763-1382 limits assumed): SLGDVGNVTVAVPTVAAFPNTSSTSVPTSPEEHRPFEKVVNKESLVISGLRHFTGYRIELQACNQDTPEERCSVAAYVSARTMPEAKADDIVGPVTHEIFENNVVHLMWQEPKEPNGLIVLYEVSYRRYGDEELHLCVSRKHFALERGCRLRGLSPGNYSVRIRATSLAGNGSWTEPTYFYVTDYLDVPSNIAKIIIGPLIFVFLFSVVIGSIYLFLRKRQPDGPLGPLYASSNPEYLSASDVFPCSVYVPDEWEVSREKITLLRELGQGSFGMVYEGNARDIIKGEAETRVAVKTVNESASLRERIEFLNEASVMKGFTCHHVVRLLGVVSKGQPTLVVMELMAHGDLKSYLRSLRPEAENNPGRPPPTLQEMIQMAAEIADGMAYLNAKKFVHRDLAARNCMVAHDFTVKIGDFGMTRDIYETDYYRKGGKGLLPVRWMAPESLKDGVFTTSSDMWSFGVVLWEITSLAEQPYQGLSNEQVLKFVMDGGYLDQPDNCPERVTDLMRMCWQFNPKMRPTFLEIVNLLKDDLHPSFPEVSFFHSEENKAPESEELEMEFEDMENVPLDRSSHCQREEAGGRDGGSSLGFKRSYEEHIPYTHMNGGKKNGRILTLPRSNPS

As to `CC#CC(=O)Nc1cc2c(Nc3ccc(F)c(Cl)c3)ncnc2cn1`, the residual activity in [1] came out at 72%; in assay [2], 74%; in [3] it was 89%; in [4], 98%; in assay [5], 93%; in assay [6], 97%. In addition, the residual activity is 95% in assay [7], 96% in [8], 96% in [9] and 101% in assay [10].

By residual activity is commonly meant the signal under treatment as a percentage of the control signal.
